From PubChem BioAssay AID1159580 (chemical genetic matrix, 2015)
Hit rate of the full screen: of about 5,500 compounds, about 2,000 (36%) were called active. Roughly 18% stayed inconclusive and do not appear here. No stated cut-off is given here; in the data, active means normalized growth mostly below about 0.91 (no sharp cut-off); inconclusive means no clear call, values can overlap the other calls; inactive means mostly above about 0.92. Some of the results follow.

Test: chemical genetic growth profiling, strain panel (AID 1159580);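 further: tested at 20 µM; growth read once vehicle control cultures reached saturation at 30 °C; 1 = growth at the plate median or of vehicle wells; lower values mean less growth of the strain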
Conditions: S. cerevisiae deletion strains, growth OD
[1] = locus YAR019C, strain CDC15, active compounds read low
[2] = locus YBL105C, strain PKC1, active compounds read low
[3] = locus YBR135W, strain CKS1, active compounds read low
[4] = locus YBR136W, strain MEC1, active compounds read low
[5] = locus YBR160W, strain CDC28, active compounds read low
[6] = locus YDL017W, strain CDC7, active compounds read low
[7] = locus YDL028C, strain MPS1, active compounds read low
[8] = locus YDL101C, strain DUN1, active compounds read low
[9] = locus YDL108W, strain KIN28, active compounds read low
[10] = locus YDL132W, strain cdc53, active compounds read low
[11] = locus YDL214C, strain PRR2, active compounds read low
[12] = locus YDR052C, strain DBF4, active compounds read low
[13] = locus YDR054C, strain cdc34, active compounds read low
[14] = locus YDR226W, strain ADK1, active compounds read low
[15] = locus YDR477W, strain SNF1, active compounds read low
[16] = locus YER123W, strain YCK3, active compounds read low
[17] = locus YER133W, strain GLC7, active compounds read low
[18] = locus YFL009W, strain cdc4, active compounds read low
[19] = locus YFL029C, strain CAK1, active compounds read low
[20] = locus YFR003C, strain YPI1, active compounds read low
[21] = locus YFR019W, strain FAB1, active compounds read low
[22] = locus YFR028C, strain CDC14, active compounds read low
[23] = locus YGR040W, strain KSS1, active compounds read low
[24] = locus YGR052W, strain FMP48, active compounds read low
[25] = locus YGR092W, strain DBF2, active compounds read low
[26] = locus YHR030C, strain SLT2, active compounds read low
[27] = locus YHR079C, strain IRE1, active compounds read low
[28] = locus YHR082C, strain KSP1, active compounds read low
[29] = locus YHR205W, strain SCH9, active compounds read low
[30] = locus YIL147C, strain SLN1, active compounds read low
[31] = locus YJL095W, strain BCK1, active compounds read low
[32] = locus YJL128C, strain PBS2, active compounds read low
[33] = locus YJL157C, strain FAR1, active compounds read low
[34] = locus YJR016C, strain ILV3, active compounds read low
[35] = locus YJR066W, strain TOR1 (second series), active compounds read low
[36] = locus YJR066W, strain TOR1, active compounds read low
[37] = locus YKL048C, strain ELM1, active compounds read low
[38] = locus YKL067W, strain YNK1, active compounds read low
[39] = locus YKL101W, strain HSL1, active compounds read low
[40] = locus YKL193C, strain SDS22, active compounds read low
[41] = locus YKL203C, strain TOR2, active compounds read low
[42] = locus YLR113W, strain HOG1, active compounds read low
[43] = locus YLR133W, strain CKI1, active compounds read low
[44] = locus YLR403W, strain SFP1, active compounds read low
[45] = locus YML070W, strain DAK1, active compounds read low
[46] = locus YMR001C, strain CDC5, active compounds read low
[47] = locus YMR205C, strain PFK2 (second series), active compounds read low
[48] = locus YMR277W, strain FCP1, active compounds read low
[49] = locus YNL006W, strain LST8, active compounds read low
[50] = locus YNL020C, strain ARK1, active compounds read low
[51] = locus YNL161W, strain CBK1, active compounds read low
[52] = locus YNL183C, strain NPR1, active compounds read low
[53] = locus YNL207W, strain RIO2, active compounds read low
[54] = locus YNL222W, strain SSU72, active compounds read low
[55] = locus YNL307C, strain MCK1 (second series), active compounds read low
[56] = locus YOL078W, strain AVO1, active compounds read low
[57] = locus YOL136C, strain PFK27, active compounds read low
[58] = locus YOR061W, strain CKA2, active compounds read low
[59] = locus YOR119C, strain RIO1, active compounds read low
[60] = locus YOR231W, strain MKK1, active compounds read low
[61] = locus YOR329C, strain SCD5, active compounds read low
[62] = locus YPL031C, strain PHO85, active compounds read low
[63] = locus YPL153C, strain RAD53, active compounds read low
[64] = locus YPL204W, strain HRR25, active compounds read low
[65] = locus YPL209C, strain IPL1, active compounds read low
[66] = locus YPL256C, strain CLN2, active compounds read low
[67] = locus YPR025C, strain CCL1, active compounds read low
[68] = locus YPR106W, strain ISR1, active compounds read low
[69] = locus YPR111W, strain DBF20, active compounds read low
[70] = strain NNK1, active compounds read low
[71] = strain TSCII, active compounds read low

Measured: normalized growth

Nc1nc(Cl)nc2c1ncn2[C@@H]1O[C@H](COP(=O)(O)OP(=O)(O)OP(=O)(O)O)[C@H](O)C1O (stereo partly specified)
inactive: locus YAL013W, strain DEP1, active compounds read low 0.999 | locus YAL040C, strain CLN3, active compounds read low 0.995 | locus YCL061C, strain MRC1 (second series), active compounds read low 1 | locus YDR363W, strain ESC2, active compounds read low 1.01 | locus YER002W, strain NOP16, active compounds read low 0.99 | locus YGR078C, strain PAC10, active compounds read low 1.01 | locus YJR075W, strain HOC1, active compounds read low 1 | locus YMR307W, strain GAS1, active compounds read low 0.997 | locus YNL128W, strain TEP1, active compounds read low 1.01 | locus YNL175C, strain NOP13, active compounds read low 0.995 | locus YNL197C, strain WHI3, active compounds read low 1.02 | locus YNL224C, strain SQS1, active compounds read low 0.987 | locus YOR083W, strain WHI5 (second series), active compounds read low 1.01

CCCc1c(C(=O)NC2Cc3ccccc3C2)cnn1-c1ccccc1
inactive: [1] 0.986 | [2] 0.99 | [3] 0.996 | [4] 0.99 | [5] 0.99 | [6] 0.999 | [7] 0.993 | [8] 0.993 | [9] 0.997 | [10] 0.99 | [11] 0.976 | [12] 0.998 | [13] 0.983 | [14] 0.991 | [15] 0.964 | [16] 0.979 | [17] 0.965 | [18] 0.986 | [19] 0.988 | [20] 0.995 | [21] 0.974 | [22] 0.986 | [23] 0.96 | [24] 1.05 | [25] 1.01 | [26] 0.97 | [27] 1 | [28] 1.04 | [29] 0.991 | [30] 0.994 | [31] 0.991 | [32] 0.979 | [33] 0.969 | [34] 0.98 | [35] 0.93 | [36] 0.986 | [37] 0.982 | [38] 0.991 | [39] 0.972 | [40] 0.988 | [41] 1.01 | [42] 0.951 | [43] 0.968 | [44] 0.956 | [45] 0.97 | [46] 0.987 | [47] 0.987 | [48] 0.989 | [49] 0.995 | [50] 0.984 | [51] 0.991 | [52] 0.998 | [53] 0.987 | [54] 0.992 | [55] 0.998 | [56] 0.985 | [57] 0.96 | [58] 0.977 | [59] 1.01 | [60] 0.934 | [61] 0.992 | [62] 0.98 | [63] 0.956 | [64] 0.963 | [65] 0.994 | [66] 0.921 | [67] 0.998 | [68] 0.98 | [69] 0.981 | [70] 0.986 | [71] 0.997

CCCc1c(C(=O)Sc2ccccn2)cnn1-c1ccc(Cl)cc1
inactive: [1] 0.957 | [2] 0.962 | [3] 0.957 | [4] 0.964 | [5] 0.944 | [6] 0.963 | [7] 0.966 | [8] 0.964 | [9] 0.955 | [10] 0.95 | [11] 0.861 | [12] 0.962 | [13] 0.948 | [14] 0.959 | [15] 0.876 | [16] 0.847 | [17] 0.878 | [18] 0.957 | [19] 0.948 | [20] 0.955 | [21] 0.908 | [22] 0.955 | [23] 0.845 | [24] 0.919 | [25] 0.879 | [26] 0.933 | [27] 0.931 | [28] 0.907 | [29] 0.93 | [30] 0.967 | [31] 0.951 | [32] 0.932 | [33] 0.849 | [34] 0.955 | [35] 0.822 | [36] 0.87 | [37] 0.911 | [38] 0.885 | [39] 0.912 | [40] 0.961 | [41] 0.942 | [43] 0.912 | [44] 0.861 | [45] 0.869 | [46] 0.953 | [47] 0.932 | [48] 0.964 | [49] 0.98 | [50] 0.911 | [51] 0.955 | [52] 0.881 | [53] 0.955 | [54] 0.957 | [55] 0.912 | [56] 0.957 | [57] 0.878 | [58] 0.898 | [59] 0.947 | [60] 0.897 | [61] 0.957 | [62] 0.903 | [63] 0.899 | [64] 0.895 | [65] 0.952 | [67] 0.954 | [68] 0.95 | [69] 0.937 | [70] 0.961 | [71] 0.955
active: [42] 0.804 | [66] 0.755

CCCc1c(C(=O)NNc2cccc(Cl)c2)cnn1-c1ccccc1
inactive: [1] 0.984 | [2] 0.974 | [3] 0.987 | [4] 0.982 | [5] 0.976 | [6] 0.974 | [7] 0.995 | [8] 0.978 | [9] 0.988 | [10] 0.993 | [11] 0.944 | [12] 0.983 | [13] 0.986 | [14] 0.98 | [15] 0.954 | [16] 0.917 | [17] 0.957 | [18] 0.986 | [19] 0.98 | [20] 0.987 | [21] 0.937 | [22] 0.981 | [23] 0.925 | [24] 1 | [25] 0.957 | [26] 0.963 | [27] 0.963 | [28] 1 | [29] 0.933 | [30] 0.992 | [31] 0.968 | [32] 0.917 | [33] 0.937 | [34] 0.986 | [35] 0.911 | [36] 1.02 | [37] 0.968 | [38] 0.947 | [39] 0.924 | [40] 0.988 | [41] 0.987 | [42] 0.864 | [43] 0.936 | [44] 0.917 | [45] 0.927 | [46] 0.979 | [47] 0.948 | [48] 0.987 | [49] 0.996 | [50] 0.927 | [51] 0.983 | [52] 0.98 | [53] 0.983 | [54] 0.976 | [55] 0.935 | [56] 0.985 | [57] 0.897 | [58] 0.963 | [59] 1.01 | [60] 0.898 | [61] 0.981 | [62] 0.963 | [63] 0.94 | [64] 0.924 | [65] 0.973 | [66] 0.892 | [67] 0.982 | [68] 0.959 | [69] 0.965 | [70] 0.971 | [71] 0.988
